The campaign covered roughly 320,000 compounds. About 1,300 (0.41%) were called active. Inconclusive results (about 3%) are left out. No rule for the calls is given here. Not all results are given here. Measured potencies and affinities stand elsewhere.
Test: growth inhibition of non-replicating M. tuberculosis (AID 488890);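 also: plate controls were DMSO cells for no effect and high antibiotic wells for full effect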
Details: Mycobacterium tuberculosis non-replicating, at 25 µM, stronger effect = higher value

| Compound | inhibition [%] |
| --- | --- |
| O=c1[nH]c(O)c(C=Nc2ccc(F)c(Cl)c2)c(=O)[nH]1 | 4.76 |
| CC1=Nc2ccccc2/C1=C/c1c(O)[nH]c(=O)[nH]c1=O | 1.63 |
| O=C(Nc1cccc(Cl)c1)c1nc[nH]c1C(=O)NCc1ccccc1 | 78.3 |
| CCOCC(=O)N1CCC(Cc2ccccc2)CC1 | 47.1 |
| CCCNC(=O)N1CCC(Cc2ccccc2)CC1 | 67.7 |
| O=C(c1cccs1)N1CCC(Cc2ccccc2)CC1 | 11.9 |
| Cc1cc(C(=O)N2CCC(Cc3ccccc3)CC2)c(C)o1 | 15.3 |
| O=C(O)CCCC(=O)N1CCN(c2ncccn2)CC1 | -16.3 |
| COc1ccc(-n2cc(C(=O)c3cc4ccccc4oc3=O)c(C(C)=O)n2)cc1 | 19.3 |
| COc1ccc(CCNC(=O)c2cccc(S(=O)(=O)N3CCOCC3)c2)cc1OC | 16 |
| O=C(COC(=O)c1nc(Cl)ccc1Cl)c1ccc[nH]1 | 4.28 |
| O=C(Cc1ccc(Br)cc1)OCC(=O)c1ccc[nH]1 | 79.4 |
| O=C(COC(=O)c1ccc[nH]c1=O)c1ccc(Cl)s1 | 21.8 |
| O=C(Cc1ccc(Cl)c(Cl)c1)OCC(=O)c1ccc[nH]1 | 70.6 |
| CC(=O)N1c2ccc(S(=O)(=O)NCC3CCC(C(=O)NCc4ccccc4)CC3)cc2CC1C (stereo not given) | 14.7 |
| COc1ccc(CC2C(=O)N(C)C(=O)N(C)C2=O)c(OC)c1 | -3.03 |
| O=C/C(=C\Nc1ccc(Cl)cn1)c1nc2cc(Cl)ccc2o1 | 58.2 |
| COC(=O)C(C)Oc1ccc2c(-c3cccc([N+](=O)[O-])c3)cc(=O)oc2c1 (stereo not given) | 67.4 |
| COc1ccc(-c2cc(=O)oc3cc(OCC(=O)N(C)C)ccc23)cc1 | -18.8 |
| COc1ccc(-c2cc3ccc(OC(C)C(=O)O)cc3oc2=O)cc1 (stereo not given) | -4.62 |
| COc1ccc(-c2cc3ccc(OCC(C)=O)cc3oc2=O)cc1 | 15.4 |
| CC(Oc1ccc2cc(-c3ccccc3)c(=O)oc2c1)C(=O)NCC1CCC(C(=O)O)CC1 (stereo not given) | 4.91 |
| COc1ccc(-c2cc3ccc(OCC(N)=O)cc3oc2=O)cc1OC | 17.8 |
| CC(=O)COc1ccc2c(-c3cccc([N+](=O)[O-])c3)cc(=O)oc2c1 | -17.4 |

| Compound | inhibition [%] |
| --- | --- |
| COc1ccc(-c2cc(=O)oc3cc(OCC(C)=O)ccc23)cc1 | 36.8 |
| NS(=O)(=O)c1ccc(CCNC(=O)c2cccc(S(=O)(=O)N3CCCC3)c2)cc1 | 17.3 |
| S=c1[nH]nc(C2CCCCC2)n1/N=C/c1cccc(Br)c1 | -5.05 |
| O=C(c1ccco1)N1CCN(S(=O)(=O)c2ccc(Cl)cc2)CC1 | -7.62 |
| COCCCNC(=O)Nc1ccc(F)cc1F | -3.58 |
| NC(=O)COc1cc2oc(=O)c3c(c2cc1Cl)CCCC3 | -1.26 |
| CCN(CC)C(=O)c1sc(N)c(C(=O)OC(C)C)c1C | 29.4 |
| O=C(O)C1CC=CCC1C(=O)c1ccccc1 (stereo not given) | -2.95 |
| O=c1cccccc1NN=C1CCCCCC1 | 15.8 |
| CCOC(=O)c1sc(NC(=O)CSc2n[nH]c(C)n2)nc1C | 23.3 |
| CC(=C/c1ccco1)/C=N/NC(=O)c1ccncc1 | 52.5 |
| C/C(=N\Nc1nc(-c2ccccc2O)nc2ccccc12)c1ccccc1 | 7.99 |
| CC(C)CCC(C(=O)O)C(C)CC(=O)Nc1ccn(-c2ccccc2)n1 (stereo not given) | -10 |
| CSCCC(NC(=O)COc1ccccc1)C(=O)N(C)Cc1cccc(F)c1 (stereo not given) | 23.5 |
| CCN(CC)C(=O)COc1ccc2c(-c3ccccc3)cc(=O)oc2c1 | -10 |
| O=C(O)COc1ccc2c(-c3ccccc3)cc(=O)oc2c1 | -4.18 |
| Cc1ccc(NC(=O)CN(C)C(=O)CSc2ccccc2F)cc1 | 1.97 |
| COc1ccc(C(CNC(=O)c2c(C)nn(Cc3ccccc3)c2Cl)N2CCOCC2)cc1 (stereo not given) | 11.7 |
| O=C(COc1ccccc1)NCC(=O)NC1CCCCC1 | 3.74 |
| O=C(COc1ccc(C(=O)c2ccccc2)cc1)NC1CCCCCC1 | 55.6 |
| COc1ccc(OCCC(=O)OCC(=O)NC2CCCCC2)cc1 | 39.1 |
| COc1ccc(OCCC(=O)OCC(=O)NC2CCCCCCC2)cc1 | 42.5 |
| CCOc1ccc(CCNC(=O)CCc2nnc3ccc(N4CCCCC4)nn23)cc1OCC | 20.8 |
| Cc1cccc[n+]1C1C(c2ccccc2)C(C#N)=C(C(=C=[N-])C#N)NC1(O)C1CC1 (stereo not given) | 17.4 |

| Compound | inhibition [%] |
| --- | --- |
| COC(=O)c1ccc(CN2CCN(C3CCCCC3)C(CCO)C2)cc1 (stereo not given) | -2.17 |
| CCOC(=O)[C@@H]1[C@H]2COc3ccc(Br)cc3[C@H]2N2C(=O)N(c3ccc(C(F)(F)F)cc3)C(=O)[C@]12C | 37.9 |
| O=C(c1ccc(Cl)s1)N1CCCC1 | 31 |
| O=C(c1ccc(Br)s1)N1CCCC1 | 46.3 |
| Cc1ccc(NC(=O)CCC(=O)Nc2nnc(C3CCCCC3)s2)cc1 | -1.2 |
| NC(=NCCc1ccccc1)NS(=O)(=O)c1ccc2ccccc2c1 | 51.5 |
| CCC(CO)N=CC1=C(O)C(C(=O)c2ccccc2)CCC1=O (stereo not given) | 4.93 |
| CC(=O)Nc1ccc(NC(=O)CSc2nnc(-c3cc4ccccc4o3)n2C)cc1 | -4.95 |
| COc1cc(C(=O)O)c2ccccc2n1 | -12.4 |
| COc1cccc2nc3cc(C)c(C)cc3nc12 | 39.2 |
| CC(CNC(=O)CN1C(=O)C(=O)N(C2CCCC2)C1=O)c1ccccc1 (stereo not given) | 21.6 |
| O=C(O)C1=NN(c2ccccc2)C(=O)CC1 | 1.61 |
| COc1cc(CNCCO)cc(Br)c1OCc1ccccc1 | 28.5 |
| COc1cc(CNCCO)cc(Br)c1OCc1ccccc1Cl | 79 |
| CCOc1cc(CNCCO)cc(Br)c1OCc1ccccc1 | 75.9 |
| CCOc1cc(CNCCO)cc(Br)c1OCc1cccs1 | 73.5 |
| COCCNC(=O)COc1coc(CN2CCN(Cc3ccccc3)CC2)cc1=O | 0.19 |
| Cc1cccc(C(=O)NNC(=O)c2csc(N3CCOCC3)n2)c1C | -2.47 |
| CCOc1ccc2oc(C(=O)NNC(=O)c3csc(N4CCOCC4)n3)c(C)c2c1 | 75.8 |
| CC1(C)CC(=O)C(N=Nc2cccc([N+](=O)[O-])c2)=C(O)C1 | -5.61 |
| CCN(N=Nc1cccc([N+](=O)[O-])c1)c1cccc([N+](=O)[O-])c1 | -3.89 |
| COCC(C)n1c(SCC(=O)N2CCOCC2)nc2ccccc2c1=O (stereo not given) | 3.46 |
| CCC(C)[C@H](NC(=O)[C@@H]1CSC2c3ccccc3C(=O)N21)C(=O)N1CCCCC1 (stereo not given in full) | 12.4 |
| Cc1ccc(C(=O)CSc2nnc(-c3ccccc3)o2)cc1 | 64.9 |

| Compound | inhibition [%] |
| --- | --- |
| O=C(O)c1ccc(-c2nnc(-c3ccc([N+](=O)[O-])cc3)o2)cc1 | -2.79 |
| Oc1ccc(-c2nnc(SCc3ccccc3)o2)cc1 | 77.5 |
| O=C(CSc1nnc(-c2ccncc2)o1)c1cccc([N+](=O)[O-])c1 | 70.5 |
| CCSc1nnc(-c2ccncc2)o1 | 0.24 |
| OCC#CCSc1nnc(-c2ccncc2)o1 | 23.9 |
| O=C(CSc1nnc(-c2ccc(O)cc2)o1)Nc1ccccc1 | 63.5 |
| COc1ccc(-c2nnc(SCC#CCO)o2)cc1OC | 45.7 |
| CCOCCCNC(=O)c1cc2c(s1)-c1ccccc1SC2 | 9.76 |
| CC(=O)Nc1nccc(-c2cc(-c3ccccc3)no2)n1 | 2.66 |
| COc1ccccc1N(CC(O)Cn1c2ccccc2c2ccccc21)S(=O)(=O)c1ccccc1 (stereo not given) | 31.5 |
| Cc1ccccc1C(=O)NNC(=O)c1ccc2nc[nH]c2c1 | 8.7 |
| COc1ccc(S(=O)(=O)Nc2cccc3c2O[C@H](CN(C)S(=O)(=O)c2ccc(Cl)cc2)[C@H](C)CN([C@H](C)CO)C3=O)cc1 | 51.4 |
| O=c1c2ccccc2ncn1-c1ccc(Cl)c(Cl)c1 | 1.67 |
| COc1cc(Cl)cc(C=O)c1OCC(=O)O | 8.45 |
| COc1ccc(CCNC(=O)C2CCCN2C(=O)Nc2ccc(Cl)cc2)cc1OC (stereo not given) | 20.8 |
| Cc1ccccc1-c1nnc(SCC#N)o1 | 15.7 |
| C#CCSc1nnc(-c2sc3ccccc3c2Cl)o1 | 71.8 |
| Cc1ccc(CSc2nnc(-c3cccc4ccccc34)o2)cc1 | 14.4 |
| C=CCSc1nnc(-c2cccc3ccccc23)o1 | 5.5 |
| C#CCSc1n[nH]c(=O)n1-c1cccc(C(F)(F)F)c1 | 3.27 |
| O=C(N/N=C/c1c(O)n(-c2ccc(Cl)cn2)c(=O)c2ccccc12)C1CC1 | 6.8 |
| O=C(CCNc1n[nH]c(=O)[nH]c1=O)N/N=C\c1cccc(OCc2ccccc2)c1 | 10.7 |
| CC(=O)Nc1ccc(NC(=O)c2ccc(-c3ccc([N+](=O)[O-])cc3)o2)cc1 | 28.3 |
| COc1cccc(NC(=O)CNC(=O)c2ccc([N+](=O)[O-])cc2)c1 | 12.4 |

| Compound | inhibition [%] |
| --- | --- |
| Cc1ccccc1NC(=O)c1ccc(Cn2cc([N+](=O)[O-])cn2)o1 | 46.5 |
| COc1ccc(CCNC(=O)c2ccc(-c3ccc([N+](=O)[O-])cc3)o2)cc1OC | 60.1 |
| COc1cccc(NC(=O)CC(=O)c2ccc([N+](=O)[O-])cc2)c1 | 47 |
| COc1ccc(NC(=O)c2ccc(C(=O)c3ccccc3)o2)cc1 | -11.3 |
| COc1cccc(NC(=O)c2ccccc2)c1 | 4.57 |
| Cc1cc(NC(=O)c2ccc(Cn3cc([N+](=O)[O-])cn3)o2)no1 | 14.1 |
| CSc1nc2n(n1)C(C)C1=C(CCCC1=O)N2 (stereo not given) | -15.3 |
| CC(=O)Nc1ccc(NC(=O)c2ccc(S(=O)(=O)N(C)c3ccccc3)cc2)cc1 | -4.01 |
| COc1ccc(C(=O)OCc2c(-c3ccccc3)ncc3ccccc23)cc1 | 14.9 |
| Cc1cccc(C(=O)NCCC(=O)Nc2ccc(C#N)cc2)c1 | -25.3 |
| Cc1cccc2nc(CSc3ccccc3C(=O)O)cn12 | 24.4 |
| Cc1cc(C)cc(NC(=O)C2CCCN(c3ncccn3)C2)c1 (stereo not given) | 0.57 |
| c1cc(-c2cc3cc4c(cc3cn2)OCO4)cs1 | 53.8 |
| O=S(=O)(c1cc(Cl)ccc1Cl)N1CCN(c2ccccn2)CC1 | 6.68 |
| O=S(=O)(CCN1CCN(c2ccccn2)CC1)c1ccc(F)cc1 | 3.07 |
| CC(=O)Cn1c2ccccc2n2nc(CCC(=O)O)c(=O)nc12 | -25.9 |
| O=C(OCC(=O)N1CCN(C(=O)COC(=O)c2ccc(O)cc2O)CC1)c1ccc(O)cc1O | -2.13 |
| O=C(OCC(=O)N1CCCC1)c1ccccc1O | 71.7 |
| O=C(c1cc2ccccc2cc1O)N1CCCC1 | 5.6 |
| CC1CCN(C(=O)c2cc3ccccc3cc2O)CC1 | 62 |
| Cc1cccc(C(=O)OCC(=O)N2CCCCCC2)c1 | 12 |
| NC(=O)C1CCN(C(=O)COc2ccc(Nc3ccccc3)cc2)CC1 | 24.7 |
| O=C(COc1ccc(Cl)cc1)OCC(=O)N1CCCCCC1 | 70.8 |
| CC1CCN(C(=O)COC(=O)c2cc3ccccc3oc2=O)CC1 | 11.8 |

Source: PubChem BioAssay AID488890 (Southern Research Specialized Biocontainment Screening …, 2010)
